ANO1 activ – mouse TMEM16A channel activation, primary screen; HEK293 TMEM16A/YFP-H148Q/I152L, iodide quench fluorescence; hits give low values; B-score at 10 µM; 340,000 compounds, 0.3% hits; AID 623877;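 active = fluorescence-ratio B-score plate-corrected deviation score at least 3 library SD below zero, with starting fluorescence score within 5 deviations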;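 also: channel opened by trigger with iodide after compound preincubation; score built on the fluorescence ratio of max minus min over baseline; more negative score means more quench and so TMEM16A activation or potentiation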
TMEM16A inh – inhibitors of mouse TMEM16A calcium-activated chloride channel; 310,000 compounds, 1.2% hits; HEK293 TMEM16A/YFP iodide influx fluorescence, ionomycin; normalized B-score (activity score, 25-100; higher = stronger inhibition) at 10 µM;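 active = ratio plate-corrected score three or more library SD toward inhibition, starting fluorescence score within five deviations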;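 also: score derived from kinetic fluorescence span divided by baseline fluorescence per well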
NOD2 RIPK2 PPI – inhibitors of human NOD2-RIPK2 interaction; inhibition, % at 4.98 µM; AID 624267; 360,000 compounds, 0.38% hits; CHO BLA complementation NOD2-RIPK2, CCF4 ratio; in the data active = inhibition above about 21%
Target sequence (O43353 whole entry, looked up): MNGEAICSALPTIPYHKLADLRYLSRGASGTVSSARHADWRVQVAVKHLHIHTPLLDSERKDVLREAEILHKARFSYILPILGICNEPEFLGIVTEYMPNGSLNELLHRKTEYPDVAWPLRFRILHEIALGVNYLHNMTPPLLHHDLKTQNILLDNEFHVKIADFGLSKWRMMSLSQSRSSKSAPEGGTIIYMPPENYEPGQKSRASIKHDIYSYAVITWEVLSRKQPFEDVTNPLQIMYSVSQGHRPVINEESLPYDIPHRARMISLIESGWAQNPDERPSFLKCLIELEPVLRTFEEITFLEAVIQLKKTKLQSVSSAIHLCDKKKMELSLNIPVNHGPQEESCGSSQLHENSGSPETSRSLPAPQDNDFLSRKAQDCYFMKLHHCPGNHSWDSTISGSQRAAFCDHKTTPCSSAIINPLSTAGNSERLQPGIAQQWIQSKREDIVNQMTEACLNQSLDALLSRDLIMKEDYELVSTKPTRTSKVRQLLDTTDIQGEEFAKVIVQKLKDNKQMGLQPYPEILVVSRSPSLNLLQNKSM
TLR9-MyD88 inh – blocks human TLR9 binding to MyD88; Q9NR96+Q99836; CHO BLA complementation TLR9-MyD88, CCF4 FRET ratio; inhibition, % at 4.98 µM; 340,000 compounds, 0.21% hits; AID 504734;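 active = inhibition above the mean over all tested compounds plus 3 SD, cut at about 21% in these data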
m5-HT2A agonist – mouse HTR2A agonism via beta-arrestin recruitment. P35363. CHO-K1 mHTR2A beta-arrestin complementation, luminescence; percent of 30 µM serotonin response. activation, % at 7.6 µM. 360,000 compounds, 0.66% hits. AID 624169;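 active = activation above a run cutoff, the mean activation of all tested compounds plus 3 SD, cut at about 14% in these data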
TLR4-MyD88 BLA – blocks binding of human TLR4 to MyD88; O00206+Q99836; 200,000 compounds, 0.18% hits; AID 861; HeLa CL3-4 TLR4/MyD88 BLA complementation, FRET ratio; inhibition, % at 8.4 µM; in the data active = inhibition above about 25%
TMEM16A reconf – TMEM16A (mouse) chloride channel inhibition, re-confirmation | shares compounds with TMEM16A inh | HEK293 TMEM16A/YFP-H148Q, iodide quench fluorescence; ionomycin added to raise cell calcium | inhibition, % at 10 µM | 2,300 compounds, 39% hits;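 active = mean duplicate percent inhibition, scaled so buffer wells are 0 and the reference blocker 100, over three buffer SD above buffer mean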
HEK293 Ca mobil – alters calcium mobilization in TMEM16A HEK293 cells, counter-screen. shares compounds with TMEM16A inh. calcium response (% of ionomycin), % at 10 µM. TMEM16A/YFP HEK293, Fluo4 calcium mobilization. 2,300 compounds, 2% hits;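 active = duplicate-averaged calcium signal over 20% of the ionomycin maximum, relative to buffer baseline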;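 also: each well's signal is peak minus trough fluorescence divided by its pre-addition baseline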
YFP-HEK293 quench – counter-screen for TMEM16A inhibitors: effect in parental YFP-HEK293 cells; YFP ratio F(max-min)/F0 at 10 µM; iodide YFP quench, ionomycin; 2,300 tested, under 10 active; shares compounds with TMEM16A inh;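 active = yellow fluorescent protein signal ratio exceeding the buffer control mean by over 5 SD of those controls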;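 also: ratio is mean of duplicate wells from kinetic YFP trace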
ClC-1 inh – rat ClC-1 inhibition, TMEM16A specificity screen | AID 652236 | 2,300 tested, under 10 active | ratio percent, % at 10 µM | CHO ClC-1-YFP, iodide influx fluorescence quench; iodide control reads 0, buffer control 100 | shares compounds with TMEM16A inh;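 active = duplicate-mean ratio percent above the mean of iodide-only control wells, which defines zero, plus 5 of their SD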;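 also: higher percent means stronger block of ClC-1 iodide influx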
Of the large screens only hits and unclear results are named; the others gave an inactive call (follow-up assays come after a bar, where shown). In the library only some 2.4% were active in any assay of this set; here they are far more common.

Cn1c(COc2ccccc2O)[n+](C)c2ccccc21	none (no result: TLR4-MyD88 BLA)
O=C(c1ccc(-c2ccc([N+](=O)[O-])cc2)o1)N1CCCC(C(F)(F)F)C1 (configuration not stated)	none (no result: TLR4-MyD88 BLA)
CCOC(=O)c1c(NC(=O)c2nn(CC)cc2Br)c(C#N)nn1-c1ccccc1	TMEM16A inh 100 | TMEM16A reconf inactive | HEK293 Ca mobil inactive | YFP-HEK293 quench inactive | ClC-1 inh inactive
CCN1/C(=C/C=C/C=C/C=C/c2sc3ccccc3[n+]2CC)Sc2ccccc21	none (no result: TLR4-MyD88 BLA) | TMEM16A reconf 45% | HEK293 Ca mobil inactive | YFP-HEK293 quench inactive | ClC-1 inh inactive
COc1cc(CNS(=O)(=O)c2ccc3c(c2)CC(C)N3C(=O)C2CCC2)cc(OC)c1OC (configuration not stated)	TMEM16A inh 25 (no result: TLR4-MyD88 BLA) | TMEM16A reconf inactive | HEK293 Ca mobil inactive | YFP-HEK293 quench inactive | ClC-1 inh inactive
COc1ccc(-c2noc(CCC(=O)N3CCN(c4cc(C)ccc4C)CC3)n2)cc1	TMEM16A inh 100 | TMEM16A reconf inactive | HEK293 Ca mobil inactive | YFP-HEK293 quench inactive | ClC-1 inh inactive
COc1cc(CN2CCCCCC2)cc(OC)c1	none (no result: TLR4-MyD88 BLA)
CC(C)C[C@H](NC(=O)c1nc[nH]c1C(=O)N1CCC(C)CC1)C(=O)OC(C)(C)C	none (no result: TLR4-MyD88 BLA)
O=C(O)CN(c1ccccc1F)S(=O)(=O)c1ccccc1	none | TMEM16A reconf inactive | HEK293 Ca mobil inactive | YFP-HEK293 quench inactive | ClC-1 inh inactive
CCC(Oc1ccccc1)C(=O)Nc1nnc(C(F)(F)F)s1 (configuration not stated)	TMEM16A inh 100 | TMEM16A reconf 20.0% | HEK293 Ca mobil inactive | YFP-HEK293 quench inactive | ClC-1 inh inactive
CN1CCc2c(sc(NC(=O)c3ccc(S(=O)(=O)N4CCc5ccccc54)cc3)c2C(N)=O)C1	none (no result: ANO1 activ, NOD2 RIPK2 PPI, TLR9-MyD88 inh, m5-HT2A agonist, TLR4-MyD88 BLA)
O=C(CSC1CC(=O)N(CC(c2ccccc2)c2ccccc2)C1=O)Nc1ccc(Cl)cc1 (configuration not stated)	TMEM16A inh 25 | TMEM16A reconf inactive | HEK293 Ca mobil inactive | YFP-HEK293 quench inactive | ClC-1 inh inactive
CCOC(=O)c1nnn(-c2nonc2-n2cccc2)c1CCl	none
Cc1cc(NC(=O)c2cccc(S(=O)(=O)N3CCOCC3)c2)no1	none
O=C(CN1CCN(Cc2ccc(Cl)cc2)C1=O)NCc1cccs1	none | TMEM16A reconf inactive | HEK293 Ca mobil inactive | YFP-HEK293 quench inactive | ClC-1 inh inactive
Cc1nc(NCCc2ccccc2)c2oc3ccccc3c2n1	TMEM16A inh 25 | TMEM16A reconf inactive | HEK293 Ca mobil inactive | YFP-HEK293 quench inactive | ClC-1 inh inactive
Cc1cc(Cl)c(S(=O)(=O)N2CCCC2)cc1OCC(=O)NC1CCCCC1	TMEM16A inh 100 | TMEM16A reconf 22% | HEK293 Ca mobil inactive | YFP-HEK293 quench inactive | ClC-1 inh inactive
O=C(CN1CCN(c2ccccn2)CC1)N1CC(O)CO1 (configuration not stated)	none
O=C(COc1ccc2ccccc2c1)Nc1ccncc1	TMEM16A inh 25 | TMEM16A reconf inactive | HEK293 Ca mobil inactive | YFP-HEK293 quench inactive | ClC-1 inh inactive
Cc1cccc2c(SCC(N)=O)nc(-c3ccccc3)nc12	TMEM16A inh 100 (no result: TLR4-MyD88 BLA) | TMEM16A reconf inactive | HEK293 Ca mobil inactive | YFP-HEK293 quench inactive | ClC-1 inh inactive
COc1cccc(C(C(=O)NC2CCCC2)N(C(=O)c2ccco2)c2ccc(-n3cnnn3)c(C)c2)c1OC (configuration not stated)	none
CN(C(=O)OC(C)(C)C)c1ccc(-c2nc3ccccc3s2)cc1	TMEM16A inh 25 (no result: TLR4-MyD88 BLA) | TMEM16A reconf 24.5% | HEK293 Ca mobil inactive | YFP-HEK293 quench inactive | ClC-1 inh inactive
O=c1[nH]c(SCc2ccccc2Cl)nc2c1CCC2	none
O=C1CCCC(=O)C1C(c1ccc(Cl)cc1)C1C(=O)CCCC1=O	none (no result: TMEM16A inh, TLR4-MyD88 BLA)
CCOC(=O)c1ccc(CC(=O)c2ccc(O)cc2O)o1	none
COc1ccc(/C=C/c2nc(-c3ccccc3O)n[nH]2)cc1OC	TMEM16A inh 25 | TMEM16A reconf inactive | HEK293 Ca mobil inactive | YFP-HEK293 quench inactive | ClC-1 inh inactive
COc1ccc(Cl)cc1NC(=O)C(C)N(C)Cc1ccc(C(F)(F)F)cc1 (configuration not stated)	TMEM16A inh 100 | TMEM16A reconf inactive | HEK293 Ca mobil inactive | YFP-HEK293 quench inactive | ClC-1 inh inactive
O=C(Oc1ccc2ccccc2c1Cl)N1CCCCCC1	TMEM16A inh 25 | TMEM16A reconf inactive | HEK293 Ca mobil inactive | YFP-HEK293 quench inactive | ClC-1 inh inactive
CCOC(=O)c1ccccc1N/C=C/C(=O)c1ccccc1	TMEM16A inh 100 | TMEM16A reconf inactive | HEK293 Ca mobil inactive | YFP-HEK293 quench inactive | ClC-1 inh inactive
COc1ccc(-c2c3c(nc4sc5c(Cl)nc(C)nc5c24)CCC3)cc1	TMEM16A inh 100 | TMEM16A reconf inactive | HEK293 Ca mobil inactive | YFP-HEK293 quench inactive | ClC-1 inh inactive
COc1ccc(CN(C)C(=O)c2cccc(Oc3ccccc3)c2)c(OC)c1OC	TMEM16A inh 25 (no result: TLR4-MyD88 BLA) | TMEM16A reconf 32% | HEK293 Ca mobil inactive | YFP-HEK293 quench inactive | ClC-1 inh inactive
O=S(=O)(c1ccc(Cl)c(S(=O)(=O)N2CCCC2)c1)N1CCCC1	none
O=C(CSc1nnc(Nc2ccccc2)s1)Nc1ccc(S(=O)(=O)N2CCOCC2)cc1	TMEM16A inh 25 | TMEM16A reconf inactive | HEK293 Ca mobil inactive | YFP-HEK293 quench inactive | ClC-1 inh inactive
c1cc(C(c2nnnn2C2CCCCC2)N2CCN3CCCC3C2)ccn1 (configuration not stated)	none
CC(C)(C)c1ccc(NC(=O)COc2ccc(-n3ccnc3)cc2)cc1	TMEM16A inh 100 | TMEM16A reconf 44% | HEK293 Ca mobil inactive | YFP-HEK293 quench inactive | ClC-1 inh inactive
Cc1ccc(C)c(NC(=O)CSc2nnc(-c3ccncc3)o2)c1	none (no result: TLR9-MyD88 inh, TLR4-MyD88 BLA)
Cc1cc(N2CCOCC2)cc(C)[n+]1[O-]	TMEM16A inh 25 | TMEM16A reconf inactive | HEK293 Ca mobil inactive | YFP-HEK293 quench inactive | ClC-1 inh inactive
CC(C)(Cc1cccc(CC(C)(C)C(=O)O)c1)C(=O)O	none (no result: TLR4-MyD88 BLA)

Source: PubChem BioAssay (several laboratories)
